Experimental findings from ChEMBL document CHEMBL4513154, “CO-ADD screening of Jain University (India) compounds” are described below.

Molecules are shown by their SMILES. Results with a measured potency or affinity are listed apart.

Assay [1] deals with Staphylococcus aureus. To be noted: Concentration 32 ug.mL-1; ASSAY_TEST Inhibition of Bacterial Growth; detection method Absorption (OD600); MEDIA CAMHB; plate type 384well; NBS; CORNING #3640; time 18 hr.
Assay [2] relates to Escherichia coli. The conditions noted are these: Concentration 32 ug.mL-1; ASSAY_TEST Inhibition of Bacterial Growth; detection method Absorption (OD600); MEDIA CAMHB; plate type 384well; NBS; CORNING #3640; time 18 hr.

As usually defined, the Inhibition is the change of the read-out against control, counted positive when it falls. In the case of `Clc1ccc(Cn2c(-c3cscn3)nc3ccccc32)cn1`, the Inhibition in assay [1] is given as 3.88%; in assay [2], -1.48%.

For the molecule `Clc1ccc2c(c1)nc(-c1cscn1)n2Cc1ccc(Cl)nc1`, the figures for the Inhibition in assay [1] and in assay [2] were -10.99% and -7.54%, respectively.

On to `Clc1ccc(Cn2c(-c3cscn3)nc3c(Cl)cccc32)cn1`, for which the values for the Inhibition in assay [1] and in assay [2] were -6.34% and -8.9%, respectively.
